Test results reported in the supplement of paper PMC8975748.
Structures can show the parent of a compound that is named as a salt.

The compounds below were run on Saccharomyces cerevisiae BY4741 SeMeCo community (assay: z-score of subpopulation abundance vs DMSO median, subpopulation auxotrophic for HLUM; higher = larger share of this subpopulation than in DMSO controls). Settings: 10 µM; 24 h; SM minimal medium; subpopulation (auxotrophy): HLUM.
Method in brief: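 Four plasmids, each restoring a single auxotrophy and encoding a distinct fluorescent protein, were carried by a Saccharomyces cerevisiae BY4741 community. After overnight growth to OD600 1.0 and dilution to 0.3, 70 µl per well was grown for 24 h in minimal SM medium on 384-well plates acoustically predosed with library drugs at 10 µM final. Following paraformaldehyde fixation, automated confocal microscopy was used, with single-auxotroph fluorescent strains defining thresholds and autofluorescence correction. Subpopulation abundance was then scored as a z-score against the vehicle-well median.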
With `C[C@]12CCC3=C4CCC(=O)C=C4CC[C@H]3[C@@H]1CC[C@@]2(O)CC#N` [Dienogest] the “z-score of subpopulation abundance” value was -0.14. In the case of `C[N+]1(C)CCC(OC(=O)C(O)(c2ccccc2)C2CCCC2)C1` (stereo not given) [Glycopyrrolate], the “z-score of subpopulation abundance” value is reported as -0.01. With `NCC[C@H](O)C(=O)N[C@@H]1C[C@H](N)[C@@H](O[C@H]2O[C@H](CN)[C@@H](O)[C@H](O)[C@H]2O)[C@H](O)[C@H]1O[C@H]1O[C@H](CO)[C@@H](O)[C@H](N)[C@H]1O` [Amikacin disulfate] the “z-score of subpopulation abundance” value was 0.42. `CN1C2CCCC1CC(NC(=O)c1nn(C)c3ccccc13)C2` (stereo not given) [Granisetron] was tested, and the “z-score of subpopulation abundance” value was -0.81. `CCCCCNC(=N)N/N=C/c1c[nH]c2ccc(OC)cc12` [Tegaserod Maleate] was tested, and the “z-score of subpopulation abundance” value was 1.76. For `CS(=O)(=O)Nc1ccc([N+](=O)[O-])cc1Oc1ccccc1` [Nimesulide], the “z-score of subpopulation abundance” value was 0.87. `COc1cc(O)c(C(=O)Nc2nc(C(=O)NCCN(C(C)C)C(C)C)cs2)cc1OC` [Acotiamide hydrochloride] was tested, and the “z-score of subpopulation abundance” value was -0.39. In the case of `C[C@H]1c2cccc(O)c2C(O)=C2C(=O)[C@]3(O)C(O)=C(C(N)=O)C(=O)[C@@H](N(C)C)[C@@H]3[C@@H](O)[C@@H]21` [Doxycycline monohydrate], the “z-score of subpopulation abundance” value is reported as 0.42. In the case of `CC(c1cc2ccccc2s1)N(O)C(N)=O` (stereo not given) [Zileuton], the “z-score of subpopulation abundance” value is reported as 0. For `Nc1nc2[nH]cc(CCc3ccc(C(=O)N[C@@H](CCC(=O)O)C(=O)O)cc3)c2c(=O)[nH]1` [Pemetrexed Disodium Hydrate], the “z-score of subpopulation abundance” value was 3.48.
